# PubChem BioAssay (Tox21)
# Values without a mark were called inactive. Inconclusive results are not listed. A call without a number means that no potency is given here. Activity calls are given as the source filed them. Unless noted, the call rests on the fitted dose curve.
# Tests used:
# [1] = qHTS assay to identify small molecule antagonists of the sonic hedgehog signaling (Shh) pathway (AID 1259369); further: nearly all actives have a fitted effect of over 45% in size; further: potency means the concentration at half of the fitted maximal effect
# Outline: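 3T3Gli1-Luc, conditioned-medium-stimulated, 24hr cpd, 37C/5% CO2; Gli1-driven firefly Luc luminescence after 30min RT with luciferase reagent. Cells plated 4hr before cpd.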
# [2] = qHTS assay to identify small molecule agonists of the androgen receptor (AR) signaling pathway in the presence of an antagonist - cell viability counter screen (AID 1259379; active means well fitted curve in the direction sought with a large enough effect in the repeat runs; an effect the other way counts as inactive or inconclusive; further: nearly all actives have a fitted effect of over 25% in size; further: potency means the concentration at half of the fitted maximal effect)
# Outline: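 Cells: MDA-kb2 (MMTV-luc, AR and GR elements), 3,000/well, 5 hr settle. Added: nilutamide 3.0uM final, then compounds (15 conc.). Incubation: 16 hr, 37C, no CO2. Read-out: CellTiter-Fluor, 1 hr, fluorescence.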
# [3] = qHTS assay to identify small molecule antagonists of the estrogen receptor beta (ER-beta) signaling pathway - cell viability counter screen (AID 1259382; active means well fitted curve in the direction sought with a large enough effect in the repeat runs; an effect the other way counts as inactive or inconclusive; further: nearly all actives have a fitted effect of over 55% in size; further: potency means the concentration at half of the fitted maximal effect)
# Outline: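 Cells: ER-beta-UAS-bla HEK293T, 2,000/well, 2% CS-FBS, 6 hr settle. Cpd + E2 (1nM final), 16 hr, 37C/5% CO2. Bla FRET substrate 2 hr RT, then CellTiter-Glo 30 min RT, luminescence.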
# [4] = biological target: Estrogen receptor (Homo sapiens) (UniProt P03372); assay: qHTS assay to identify small molecule agonists of the estrogen receptor alpha (ER-alpha) signaling pathway in the presence of an antagonist (AID 1259383); further: top concentration of the series differs between compounds; nearly all actives have a fitted effect of over 15% in size
# Outline: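 VM7Luc4E2, endog. ER-alpha + 4×ERE-luc; charcoal-stripped FBS, phenol red-free, 5 d; 24hr plating; +10.0nM ICI-182,780 (final); cpds 15 conc, 22hr, 37C/5% CO2; ONE-Glo luminescence.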
# [5] = qHTS assay to identify small molecule agonists or antagonists of the thyroid stimulating hormone receptor (TSHR) signaling pathway - wild type cell line counter screen (AID 1259384)
# Outline: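 Wild-type HEK293 cells were plated 18 h at 37 C/5% CO2, pin-dosed with compound plus Ro20-1724 medium, held 30 min at room temperature, then given cAMP-d2 and anti-cAMP-cryptate; fluorescence was read after 1 h. Fifteen concentrations, triplicate.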
# [6] = qHTS assay to identify small molecule agonists of the estrogen receptor alpha (ER-alpha) signaling pathway in the presence of an antagonist - cell viability counter screen (AID 1259386; active means well fitted curve in the direction sought with a large enough effect in the repeat runs; an effect the other way counts as inactive or inconclusive;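 further: cells exposed to compounds for 22 h at 37 °C before the viability read; nearly all actives have a fitted effect of over 30% in size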; further: potency means the concentration at half of the fitted maximal effect)
# Outline: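 VM7Luc4E2, stripped-serum pre-culture 5 d; 24hr plating; +ICI-182,780 10.0nM final; cpds 15 conc, 22hr, 37C/5% CO2; CellTiter-Fluor added at 21hr, fluorescence 1hr later.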
# [7] = biological target: Progesterone receptor (Homo sapiens) (UniProt P06401); assay: qHTS assay to identify small molecule antagonists of the progesterone receptor (PR) signaling pathway (AID 1346795; active means well fitted inhibition curve with a large enough effect in the signal ratio in the repeat runs, not every such curve was filed as active; the % refers to the signal ratio; further: potency means the concentration at half of the fitted maximal effect)
# Outline: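 Fluorescence intensity measured 2 hr after adding beta-lactamase FRET substrate to PR-UAS-bla HEK293T cells that had been co-treated 16 hr with compound and 1 nM R5020 (final concentration) in 2% charcoal-stripped FBS.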
# [8] = qHTS assay to identify small molecule agonists of the TGF-beta/Smad signaling pathway - cell viability counter screen (AID 1346829; active means well fitted curve in the direction sought with a large enough effect in the repeat runs; an effect the other way counts as inactive or inconclusive; further: nearly all actives have a fitted effect of over 45% in size; further: potency means the concentration at half of the fitted maximal effect)
# Outline: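 CellTiter-Glo luminescence readout; SBE-bla HEK 293T cells, overnight plating, compound 5 hr at 37 C/5% CO2, then bla substrate 2 hr RT, then CellTiter-Glo 30 min RT.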
# [9] = biological target: Thyrotropin-releasing hormone receptor (Homo sapiens) (UniProt P34981); assay: qHTS assay to identify small molecule antagonists of the thyrotropin-releasing hormone receptor (TRHR) signaling pathway (AID 1346877; active means well fitted inhibition curve with a large enough effect in the repeat runs, not every such curve was filed as active; further: series mostly up to about 51 µM)
# Outline: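 Intracellular calcium fluorescence, read kinetically every second over 3 min, reports TRH-evoked signalling in HEK293 cells carrying TRHR. Test compounds were added 5 min ahead of a 1 nM TRH challenge.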
# [10] = biological target: Thyrotropin-releasing hormone receptor (Homo sapiens) (UniProt P34981); assay: qHTS assay to identify small molecule agonists of the thyrotropin-releasing hormone receptor (TRHR) signaling pathway (AID 1346891);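 further: HEK293 cells expressing TRHR with calcium dye readout; series mostly up to about 58 µM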
# Outline: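 Compounds were tested as agonists at 15 concentrations, in triplicate, on TRHR-Hek293 cells; calcium-sensitive dye fluorescence was recorded for 3 min following addition.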
# [11] = qHTS assay to identify small molecule antagonists of the progesterone receptor (PR) signaling pathway - cell viability counter screen (AID 1346798; active means well fitted curve in the direction sought with a large enough effect in the repeat runs; an effect the other way counts as inactive or inconclusive; further: nearly all actives have a fitted effect of over 50% in size; further: potency means the concentration at half of the fitted maximal effect)
# Outline: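 CellTiter-Glo luminescence; PR-UAS-bla HEK293T, 3,000 cells/well; compound + R5020, 16 hr, 37C/5% CO2; 30 min RT before read.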
# [12] = qHTS assay to identify small molecule agonists of the progesterone receptor (PR) signaling pathway - cell viability counter screen (AID 1346799); further: nearly all actives have a fitted effect of over 45% in size; further: potency means the concentration at half of the fitted maximal effect
# Outline: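 In parallel with the beta-lactamase readout, cytotoxicity toward PR-UAS-bla HEK293T cells was measured by CellTiter-Glo luminescence following 16 hr compound incubation in 2% charcoal-stripped FBS medium.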
# [13] = qHTS assay to identify small molecule agonists of the estrogen receptor beta (ER-beta) signaling pathway - cell viability counter screen (AID 1259380; active means well fitted curve in the direction sought with a large enough effect in the repeat runs; an effect the other way counts as inactive or inconclusive; further: nearly all actives have a fitted effect of over 30% in size; further: potency means the concentration at half of the fitted maximal effect)
# Outline: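 HEK293T ER-beta-UAS-bla; 2% CS-FBS; 6 hr pre-plate, 16 hr cpd at 37C/5% CO2; LiveBLAzer read first, then CellTiter-Glo 30 min RT, luminescence.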
# [14] = biological target: Androgen receptor (Homo sapiens) (UniProt P10275); assay: qHTS assay to identify small molecule agonists of the androgen receptor (AR) signaling pathway in the presence of an antagonist (AID 1259381); further: nearly all actives have a fitted effect of over 15% in size
# Outline: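 MDA-kb2 cells, 3,000/well, rested 5hr at 37C/0% CO2 → nilutamide 3.0uM final or buffer → compounds, 15 conc. → 16hr at 37C → ONE-Glo, 30min RT → luminescence.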
# [15] = biological target: Thyrotropin receptor (Homo sapiens) (UniProt P16473); assay: qHTS assay to identify small molecule antagonists of the thyroid stimulating hormone receptor (TSHR) signaling pathway (AID 1259385); further: nearly all actives have a fitted effect of over 20% in size; further: potency means the concentration at half of the fitted maximal effect
# Outline: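 TSHR-HEK293 cells were plated and held 18 h at 37C/5% CO2, then given compound plus Ro20-1724 and stimulated with TSH at 1.5 ng/mL final. After 30 min at room temperature, cAMP was detected with cAMP-d2/anti-cAMP-cryptate (1 h) by fluorescence.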
# [16] = qHTS assay to identify small molecule antagonists of the TGF-beta/Smad signaling pathway - cell viability counter screen (AID 1346824; active means well fitted curve in the direction sought with a large enough effect in the repeat runs; an effect the other way counts as inactive or inconclusive; further: nearly all actives have a fitted effect of over 50% in size; further: potency means the concentration at half of the fitted maximal effect)
# Outline: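 SBE-bla HEK 293T cells were plated overnight at 37 C, then given compounds in DMSO plus TGF-beta1 (added as 0.25 ng/mL solution) for 5 hr. After the bla read, CellTiter-Glo was added to the same wells and luminescence read after 30 min at room temperature.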
# [17] = qHTS assay to identify small molecule agonists of the TGF-beta/Smad signaling pathway (AID 1346859; active means well fitted activation curve with a large enough effect in the signal ratio in the repeat runs, not every such curve was filed as active; the % refers to the signal ratio; further: series mostly up to about 77 µM)
# Outline: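 After overnight seeding, SBE-bla HEK 293T cells are dosed with compounds in DMSO and kept 5 hr at 37 C, 5% CO2. LiveBLAzer-type FRET substrate is then applied for 2 hr at room temperature.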
# [18] = biological target: Progesterone receptor (Homo sapiens) (UniProt P06401); assay: qHTS assay to identify small molecule agonists of the progesterone receptor (PR) signaling pathway (AID 1346784); further: nearly all actives have a fitted effect of over 30% in size
# Outline: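 Fluorescence from LiveBLAzer B/G FRET substrate cleavage (2 hr, RT) reported PR activation in PR-UAS-bla HEK 293T cells treated 16 hr at 37C/5% CO2 with compounds; medium contained 2% charcoal-stripped FBS.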
# [19] = biological target: Estrogen receptor beta (Homo sapiens) (UniProt Q92731); assay: qHTS assay to identify small molecule agonists of the estrogen receptor beta (ER-beta) signaling pathway (AID 1259377; active means well fitted activation curve with a large enough effect in the signal ratio in the repeat runs, not every such curve was filed as active; the % refers to the signal ratio)
# Outline: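 qHTS in ER-beta-UAS-bla HEK293T cells: 6 hr settling, then 16 hr compound at 37C, then LiveBLAzer substrate 2 h at RT before fluorescence reading.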
# [20] = biological target: Estrogen receptor beta (Homo sapiens) (UniProt Q92731); assay: qHTS assay to identify small molecule antagonists of the estrogen receptor beta (ER-beta) signaling pathway (AID 1259378; active means well fitted inhibition curve with a large enough effect in the signal ratio in the repeat runs, not every such curve was filed as active; the % refers to the signal ratio)
# Outline: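 ER-beta-UAS-bla HEK293T (GripTite) cells in 2% charcoal-stripped FBS medium were preincubated 6 hr at 37C, dosed with compound, then stimulated with 1 nM E2 (final) for 16 hr; beta-lactamase reporter read by B/G FRET fluorescence after 2 hr substrate loading.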
# Sequence of Thyrotropin-releasing hormone receptor (Homo sapiens) (P34981 whole entry, looked up): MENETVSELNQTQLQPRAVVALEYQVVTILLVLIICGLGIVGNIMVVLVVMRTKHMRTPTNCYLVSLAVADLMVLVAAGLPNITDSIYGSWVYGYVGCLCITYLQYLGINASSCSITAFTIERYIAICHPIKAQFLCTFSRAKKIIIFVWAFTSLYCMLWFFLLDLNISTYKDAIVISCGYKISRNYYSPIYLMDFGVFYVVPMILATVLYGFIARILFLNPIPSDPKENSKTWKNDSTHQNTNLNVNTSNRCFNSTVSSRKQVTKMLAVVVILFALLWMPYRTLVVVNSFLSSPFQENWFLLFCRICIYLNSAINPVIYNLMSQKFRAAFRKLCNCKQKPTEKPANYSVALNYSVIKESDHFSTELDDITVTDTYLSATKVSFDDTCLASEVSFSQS
# Sequence of Estrogen receptor (Homo sapiens) (P03372 whole entry, looked up): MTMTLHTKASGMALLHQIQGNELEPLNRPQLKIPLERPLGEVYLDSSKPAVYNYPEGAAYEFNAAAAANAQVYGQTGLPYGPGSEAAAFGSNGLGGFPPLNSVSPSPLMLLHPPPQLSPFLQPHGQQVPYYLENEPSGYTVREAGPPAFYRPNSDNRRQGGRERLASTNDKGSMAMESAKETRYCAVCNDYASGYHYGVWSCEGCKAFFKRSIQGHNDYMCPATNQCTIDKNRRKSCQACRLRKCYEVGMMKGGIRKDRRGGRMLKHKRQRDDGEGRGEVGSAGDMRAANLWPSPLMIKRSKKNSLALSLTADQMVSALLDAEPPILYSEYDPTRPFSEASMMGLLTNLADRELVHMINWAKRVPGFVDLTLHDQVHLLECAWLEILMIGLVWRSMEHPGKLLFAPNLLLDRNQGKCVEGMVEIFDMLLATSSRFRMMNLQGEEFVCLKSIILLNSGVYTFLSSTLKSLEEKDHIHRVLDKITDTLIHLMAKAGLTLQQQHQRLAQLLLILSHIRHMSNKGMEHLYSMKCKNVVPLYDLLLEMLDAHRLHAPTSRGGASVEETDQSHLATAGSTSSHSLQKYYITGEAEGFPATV
# Sequence of Progesterone receptor (Homo sapiens) (P06401 whole entry, looked up): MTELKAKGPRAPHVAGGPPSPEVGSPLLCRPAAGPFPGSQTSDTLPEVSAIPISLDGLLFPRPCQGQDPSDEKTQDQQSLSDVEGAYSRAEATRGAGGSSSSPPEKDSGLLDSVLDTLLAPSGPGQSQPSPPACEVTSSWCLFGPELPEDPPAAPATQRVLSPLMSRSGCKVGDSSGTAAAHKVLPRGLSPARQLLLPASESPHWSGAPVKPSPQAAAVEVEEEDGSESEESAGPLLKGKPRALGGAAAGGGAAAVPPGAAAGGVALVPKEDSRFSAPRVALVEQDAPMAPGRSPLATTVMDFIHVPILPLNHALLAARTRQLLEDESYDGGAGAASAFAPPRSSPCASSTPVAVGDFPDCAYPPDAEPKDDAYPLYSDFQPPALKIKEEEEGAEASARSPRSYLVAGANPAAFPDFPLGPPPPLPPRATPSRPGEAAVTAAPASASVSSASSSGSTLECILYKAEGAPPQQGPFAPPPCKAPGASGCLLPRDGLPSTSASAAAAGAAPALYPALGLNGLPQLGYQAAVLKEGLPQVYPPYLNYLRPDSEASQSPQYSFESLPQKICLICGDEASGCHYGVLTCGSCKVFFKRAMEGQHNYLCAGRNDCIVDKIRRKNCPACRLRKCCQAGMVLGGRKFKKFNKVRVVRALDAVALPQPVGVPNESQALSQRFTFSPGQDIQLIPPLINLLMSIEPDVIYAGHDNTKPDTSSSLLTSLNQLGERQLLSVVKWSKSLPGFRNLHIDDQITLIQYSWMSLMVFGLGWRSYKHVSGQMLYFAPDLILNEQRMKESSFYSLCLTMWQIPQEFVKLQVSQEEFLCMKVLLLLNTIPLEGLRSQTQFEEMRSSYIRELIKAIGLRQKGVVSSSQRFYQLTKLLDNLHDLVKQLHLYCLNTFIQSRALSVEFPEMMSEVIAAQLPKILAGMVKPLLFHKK
# Sequence of Androgen receptor (Homo sapiens) (P10275 whole entry, looked up): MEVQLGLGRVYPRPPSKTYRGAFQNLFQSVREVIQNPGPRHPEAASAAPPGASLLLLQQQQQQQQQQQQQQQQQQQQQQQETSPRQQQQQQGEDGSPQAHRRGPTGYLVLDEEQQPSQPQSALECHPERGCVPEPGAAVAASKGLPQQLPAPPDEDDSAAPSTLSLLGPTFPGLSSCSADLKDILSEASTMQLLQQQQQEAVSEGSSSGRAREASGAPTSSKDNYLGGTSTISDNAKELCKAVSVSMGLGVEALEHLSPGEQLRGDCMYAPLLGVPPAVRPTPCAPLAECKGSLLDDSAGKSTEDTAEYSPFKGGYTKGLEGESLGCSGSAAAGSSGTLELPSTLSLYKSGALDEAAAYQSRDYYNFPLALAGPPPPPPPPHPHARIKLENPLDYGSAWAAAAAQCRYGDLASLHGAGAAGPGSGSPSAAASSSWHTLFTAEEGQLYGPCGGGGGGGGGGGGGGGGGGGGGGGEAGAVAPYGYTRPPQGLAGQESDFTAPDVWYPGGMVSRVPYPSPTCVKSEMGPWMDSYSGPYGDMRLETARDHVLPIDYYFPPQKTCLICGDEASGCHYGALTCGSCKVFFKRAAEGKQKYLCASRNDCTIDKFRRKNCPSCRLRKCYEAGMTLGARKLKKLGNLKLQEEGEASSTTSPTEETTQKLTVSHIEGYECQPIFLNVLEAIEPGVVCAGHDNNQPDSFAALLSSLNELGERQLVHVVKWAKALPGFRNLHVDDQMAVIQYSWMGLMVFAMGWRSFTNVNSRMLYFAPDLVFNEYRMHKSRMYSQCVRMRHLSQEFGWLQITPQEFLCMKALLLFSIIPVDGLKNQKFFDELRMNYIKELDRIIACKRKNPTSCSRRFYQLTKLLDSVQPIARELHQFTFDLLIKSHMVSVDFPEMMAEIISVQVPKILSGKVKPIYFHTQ
# Sequence of Thyrotropin receptor (Homo sapiens) (P16473 whole entry, looked up): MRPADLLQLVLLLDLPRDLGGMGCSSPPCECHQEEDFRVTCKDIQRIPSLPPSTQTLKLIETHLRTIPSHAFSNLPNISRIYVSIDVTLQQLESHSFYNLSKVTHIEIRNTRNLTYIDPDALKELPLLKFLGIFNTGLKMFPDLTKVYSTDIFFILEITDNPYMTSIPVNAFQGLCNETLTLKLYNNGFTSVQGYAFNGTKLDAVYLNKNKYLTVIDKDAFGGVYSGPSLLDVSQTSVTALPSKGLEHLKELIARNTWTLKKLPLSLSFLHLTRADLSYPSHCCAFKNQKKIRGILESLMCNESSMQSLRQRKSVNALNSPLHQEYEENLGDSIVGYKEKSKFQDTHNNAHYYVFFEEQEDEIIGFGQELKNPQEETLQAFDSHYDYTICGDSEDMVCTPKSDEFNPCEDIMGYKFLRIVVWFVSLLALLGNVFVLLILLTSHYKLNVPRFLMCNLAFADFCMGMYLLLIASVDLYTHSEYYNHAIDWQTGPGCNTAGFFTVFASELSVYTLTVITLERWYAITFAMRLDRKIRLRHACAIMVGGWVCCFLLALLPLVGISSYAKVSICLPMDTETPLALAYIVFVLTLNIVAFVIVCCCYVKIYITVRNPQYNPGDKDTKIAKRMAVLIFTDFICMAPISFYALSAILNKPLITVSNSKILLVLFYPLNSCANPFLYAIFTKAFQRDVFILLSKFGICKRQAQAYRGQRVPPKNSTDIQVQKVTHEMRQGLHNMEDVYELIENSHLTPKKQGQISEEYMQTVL
# Sequence of Estrogen receptor beta (Homo sapiens) (Q92731 whole entry, looked up): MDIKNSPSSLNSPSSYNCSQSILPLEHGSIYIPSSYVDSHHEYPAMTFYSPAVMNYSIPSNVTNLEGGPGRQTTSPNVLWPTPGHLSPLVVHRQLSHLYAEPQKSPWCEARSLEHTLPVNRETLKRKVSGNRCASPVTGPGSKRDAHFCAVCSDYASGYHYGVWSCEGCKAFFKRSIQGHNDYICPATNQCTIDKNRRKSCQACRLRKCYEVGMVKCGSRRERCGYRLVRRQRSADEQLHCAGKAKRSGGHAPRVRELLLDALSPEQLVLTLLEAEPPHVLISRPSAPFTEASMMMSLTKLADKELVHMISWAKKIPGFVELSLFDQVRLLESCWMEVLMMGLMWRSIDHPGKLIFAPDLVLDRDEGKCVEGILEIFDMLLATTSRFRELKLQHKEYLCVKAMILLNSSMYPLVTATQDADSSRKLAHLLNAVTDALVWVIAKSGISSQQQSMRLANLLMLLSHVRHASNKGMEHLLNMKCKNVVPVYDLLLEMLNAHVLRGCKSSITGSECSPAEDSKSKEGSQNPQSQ
smiles,measurement,setting,value
CCN1/C(=C/C=C/c2sc3ccccc3[n+]2CC)Sc2ccccc21,"activity change, negative = inhibition",[1],-19% [at 19 µM]
same,Potency,[2],1.16 µM (active)
same,Potency,[3],11.6 µM (active)
same,activation,[4],-11.7% [at 19 µM]
same,cAMP activity change,[5],-0.304% [at 18.9 µM]
same,Potency,[6],6.51 µM (active)
same,Potency,[7],11.6 µM (active)
same,Potency,[8],4.65 µM (active)
same,"activity, negative = inhibition",[9],-4.16% [at 10.5 µM]
same,activation,[10],-0.259% [at 11.8 µM]
CCCN(CCC)c1c([N+](=O)[O-])cc(C(F)(F)F)c(N)c1[N+](=O)[O-],Potency,[1],21.6 µM (active)
same,Potency,[2],60.9 µM (active)
same,Potency,[3],30.5 µM (active)
same,Potency,[4],inactive
same,outcome,[5],inactive
same,Potency,[6],60.9 µM (active)
same,Potency,[11],34.3 µM (active)
same,Potency,[12],21.6 µM (active)
same,Potency,[8],48.9 µM (active)
same,Potency,[10],inactive
CCCCCCCCCCCC(=O)NCCCN(C)C,Potency,[1],19.3 µM (active)
same,Potency,[13],54.5 µM (active)
same,Potency,[14],inactive
same,Potency,[3],54.5 µM (active)
same,Potency,[4],inactive
same,outcome,[5],inactive
same,Potency,[15],61.1 µM (active)
same,Potency,[6],inactive
same,Potency,[7],61.1 µM (active)
same,Potency,[11],54.5 µM (active)
same,Potency,[12],30.6 µM (active)
same,Potency,[16],49 µM (active)
same,Potency,[8],54.9 µM (active)
same,Potency,[17],inactive
same,Potency,[9],inactive
same,Potency,[10],inactive
Cc1cc(O)c2ccccc2c1O,Potency,[1],13.3 µM (active)
same,Potency,[2],26.6 µM (active)
same,Potency,[14],inactive
same,Potency,[3],23.7 µM (active)
same,Potency,[4],inactive
same,outcome,[5],inactive
same,Potency,[6],29.8 µM (active)
same,Potency,[7],23.7 µM (active)
same,Potency,[16],19 µM (active)
same,Potency,[8],23.9 µM (active)
same,Potency,[9],inactive
same,Potency,[10],inactive
CCCCCCCCCOC(=O)c1ccc(O)cc1,Potency,[1],inactive
same,Potency,[13],53.7 µM (active)
same,Potency,[14],inactive
same,Potency,[3],53.7 µM (active)
same,outcome,[5],inactive
same,Potency,[7],24 µM (active)
same,Potency,[16],inactive
same,Potency,[17],inactive
Nc1c(Cl)cc(Cl)cc1Cl,Potency,[1],inactive
same,Potency,[2],inactive
same,Potency,[3],inactive
same,outcome,[5],inactive
same,Potency,[15],inactive
same,Potency,[6],inactive
same,Potency,[18],inactive
same,Potency,[7],inactive
same,Potency,[11],inactive
same,Potency,[12],inactive
same,Potency,[16],inactive
same,Potency,[8],inactive
same,Potency,[17],inactive
same,Potency,[9],inactive
same,Potency,[10],inactive
CC(C)C(C)(C)C(C)(C)C(C)(C)S,Potency,[19],inactive
same,Potency,[20],inactive
same,Potency,[2],inactive
same,Potency,[13],inactive
same,Potency,[14],inactive
same,Potency,[3],inactive
same,Potency,[4],inactive
same,outcome,[5],inactive
same,Potency,[6],inactive
same,Potency,[18],inactive
same,Potency,[8],inactive
same,Potency,[17],inactive
same,Potency,[9],inactive
same,Potency,[10],inactive
COc1ccc(-c2ccc3cc(C(=O)O)ccc3c2)cc1C12CC3CC(CC(C3)C1)C2,Potency,[1],inactive
same,Potency,[3],inactive
same,Potency,[4],inactive
same,outcome,[5],inactive
same,Potency,[6],inactive
same,Potency,[7],inactive
same,Potency,[11],inactive
same,Potency,[16],inactive
same,Potency,[17],inactive
same,Potency,[9],inactive
same,Potency,[10],inactive
